Compounds without any hit were thinned out: in the full panel of roughly 83,000, 20% have a hit.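 Note: values are percent growth. 100 is the growth of untreated cells, values between 100 and 0 indicate rising inhibition; between -100 and 0 indicates cell death.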 Calls of active or inactive are those of the source. How the source made its calls: active means growth percent below 10; inactive means the rest.
Key:
Experiment in all cases: NCI-60 one-dose screen, 48 h (100 = growth as untreated, 0 = no growth, -100 = all killed)
Conditions in all cases: 10 µM unless noted
SK-MEL-2 melanoma = system: SK-MEL-2 melanoma
EKVX NSCLC = system: EKVX NSCLC
SN12C renal = system: SN12C renal
UO-31 renal = system: UO-31 renal
TK-10 renal = system: TK-10 renal
ACHN renal = system: ACHN renal
CAKI-1 renal = system: CAKI-1 renal
A498 renal = system: A498 renal
CCRF-CEM leukemia = system: CCRF-CEM leukemia
MOLT-4 leukemia = system: MOLT-4 leukemia
SR leukemia = system: SR leukemia
RPMI-8226 leukemia = system: RPMI-8226 leukemia
OVCAR-8 ovarian = system: OVCAR-8 ovarian
OVCAR-5 ovarian = system: OVCAR-5 ovarian
OVCAR-4 ovarian = system: OVCAR-4 ovarian
SK-OV-3 ovarian = system: SK-OV-3 ovarian
IGROV1 ovarian = system: IGROV1 ovarian
OVCAR-3 ovarian = system: OVCAR-3 ovarian
HS 578T breast = system: HS 578T breast
NCI/ADR-RES ovarian = system: NCI/ADR-RES ovarian

Measured: growth

NC1=NN(c2ccccc2)C(=O)/C1=C/c1ccc(Cl)cc1
inactive: SK-MEL-2 melanoma 96.2% | EKVX NSCLC 96% | SN12C renal 94.6% | UO-31 renal 78.3% | TK-10 renal 91.2% | ACHN renal 93.9% | CAKI-1 renal 97% | A498 renal 99.7% | CCRF-CEM leukemia 101% | MOLT-4 leukemia 102% | SR leukemia 94.2% | RPMI-8226 leukemia 94.8% | OVCAR-8 ovarian 99% | OVCAR-5 ovarian 98.1% | OVCAR-4 ovarian 109% | SK-OV-3 ovarian 96.3% | IGROV1 ovarian 99.4% | OVCAR-3 ovarian 108% | HS 578T breast 106% | NCI/ADR-RES ovarian 103%

Cc1ccc(/C=C(\C#N)c2cc3ccccc3n2C)cc1
inactive: SK-MEL-2 melanoma 75.7% | EKVX NSCLC 48.4% | SN12C renal 39.5% | UO-31 renal 56.8% | TK-10 renal 99.3% | ACHN renal 42.9% | CAKI-1 renal 34.4% | A498 renal 10.4% | CCRF-CEM leukemia 13.9% | MOLT-4 leukemia 21.6% | SR leukemia 25.2% | RPMI-8226 leukemia 14% | OVCAR-8 ovarian 38.9% | OVCAR-5 ovarian 38.7% | OVCAR-4 ovarian 61% | SK-OV-3 ovarian 67.8% | IGROV1 ovarian 30.5% | HS 578T breast 34.1%
active: OVCAR-3 ovarian -12.6% | NCI/ADR-RES ovarian -2.11%

O=C1NC(c2ccc(Cl)c(Cl)c2)=C/C1=C\c1ccccc1
active: ACHN renal 4.37% | OVCAR-4 ovarian -36.6%
inactive: SK-MEL-2 melanoma 107% | EKVX NSCLC 70.8% | SN12C renal 71.8% | UO-31 renal 29.2% | TK-10 renal 100% | CAKI-1 renal 49.3% | A498 renal 105% | CCRF-CEM leukemia 45.8% | MOLT-4 leukemia 53.9% | SR leukemia 17.1% | RPMI-8226 leukemia 48.3% | OVCAR-8 ovarian 74.4% | OVCAR-5 ovarian 73.2% | SK-OV-3 ovarian 100% | IGROV1 ovarian 59.2% | OVCAR-3 ovarian 50.8% | HS 578T breast 66.3% | NCI/ADR-RES ovarian 83.7%

COc1ccccc1CNc1nc(N)nc2[nH]c3ccc(O)cc3c12
inactive: SK-MEL-2 melanoma 15.8% | EKVX NSCLC 90.4% | SN12C renal 55.3% | UO-31 renal 59.6% | TK-10 renal 68.6% | ACHN renal 68.5% | CAKI-1 renal 80.5% | A498 renal 28% | CCRF-CEM leukemia 44% | MOLT-4 leukemia 22.4% | RPMI-8226 leukemia 48.8% | OVCAR-8 ovarian 53.7% | OVCAR-5 ovarian 76.4% | OVCAR-4 ovarian 80.2% | SK-OV-3 ovarian 73.4% | IGROV1 ovarian 50.9% | OVCAR-3 ovarian 44.6% | HS 578T breast 59.2% | NCI/ADR-RES ovarian 82.6%
active: SR leukemia 4.16%

Clc1ccccc1-c1nc(Nc2nc3ccccc3s2)nc(C(Cl)(Cl)Cl)n1
active: ACHN renal 6.55% | OVCAR-3 ovarian 4.03%
inactive: SK-MEL-2 melanoma 85.9% | EKVX NSCLC 54% | SN12C renal 82.6% | UO-31 renal 14.3% | TK-10 renal 84.1% | CAKI-1 renal 20.9% | A498 renal 58.3% | CCRF-CEM leukemia 92.5% | MOLT-4 leukemia 86.3% | SR leukemia 79.6% | RPMI-8226 leukemia 10.1% | OVCAR-8 ovarian 68.6% | OVCAR-5 ovarian 74.3% | OVCAR-4 ovarian 64.6% | SK-OV-3 ovarian 56.8% | IGROV1 ovarian 54.3% | HS 578T breast 70% | NCI/ADR-RES ovarian 50.6%

COc1ccc(C2c3ccccc3NC(=O)N2C2CCN(C)CC2)c(OC)c1 (stereo not given)
inactive: SK-MEL-2 melanoma 108% | EKVX NSCLC 87% | SN12C renal 95.6% | UO-31 renal 89.7% | TK-10 renal 98.1% | ACHN renal 103% | CAKI-1 renal 102% | A498 renal 102% | CCRF-CEM leukemia 106% | MOLT-4 leukemia 99.5% | SR leukemia 41.4% | RPMI-8226 leukemia 113% | OVCAR-8 ovarian 104% | OVCAR-5 ovarian 88.4% | OVCAR-4 ovarian 105% | SK-OV-3 ovarian 101% | IGROV1 ovarian 94.3% | OVCAR-3 ovarian 110% | HS 578T breast 92% | NCI/ADR-RES ovarian 103%

CCCNc1nc(N(C)O)nc(N(C)O)n1
active: CCRF-CEM leukemia 6.78% | OVCAR-3 ovarian -10.6%
inactive: SK-MEL-2 melanoma 74.1% | EKVX NSCLC 36.9% | SN12C renal 47.1% | UO-31 renal 21.7% | TK-10 renal 65.1% | ACHN renal 14.5% | CAKI-1 renal 25% | A498 renal 22.3% | MOLT-4 leukemia 14.8% | SR leukemia 32.1% | RPMI-8226 leukemia 38.1% | OVCAR-8 ovarian 26.5% | OVCAR-5 ovarian 64% | OVCAR-4 ovarian 19.2% | SK-OV-3 ovarian 45.2% | IGROV1 ovarian 36.9% | HS 578T breast 71% | NCI/ADR-RES ovarian 16.9%

CC1(C)CC[C@]2(C(=O)NCCNCCN)CC[C@]3(C)C(=CC[C@@H]4[C@@]5(C)CCC(=O)C(C)(C)[C@@H]5CC[C@]43C)[C@@H]2C1
inactive: SK-MEL-2 melanoma 82.4% | EKVX NSCLC 94.8% | SN12C renal 14.2% | UO-31 renal 87.8% | TK-10 renal 127% | ACHN renal 12.2% | CAKI-1 renal 27.1% | A498 renal 81.5% | OVCAR-8 ovarian 21.4% | OVCAR-5 ovarian 106% | OVCAR-4 ovarian 65.3% | SK-OV-3 ovarian 89.9% | IGROV1 ovarian 23.8% | HS 578T breast 79% | NCI/ADR-RES ovarian 93.2%
active: CCRF-CEM leukemia -17.8% | MOLT-4 leukemia 3.49% | SR leukemia -45.6% | RPMI-8226 leukemia -19.9% | OVCAR-3 ovarian -27.2%

CCC1C(=O)COC1=O (stereo not given)
inactive: SK-MEL-2 melanoma 87% | EKVX NSCLC 95.5% | SN12C renal 104% | UO-31 renal 95.7% | TK-10 renal 90.5% | ACHN renal 103% | CAKI-1 renal 92.4% | A498 renal 91.4% | CCRF-CEM leukemia 85.4% | MOLT-4 leukemia 92.9% | SR leukemia 99.2% | RPMI-8226 leukemia 83.9% | OVCAR-8 ovarian 96.6% | OVCAR-5 ovarian 108% | OVCAR-4 ovarian 105% | SK-OV-3 ovarian 71.4% | IGROV1 ovarian 104% | OVCAR-3 ovarian 109% | HS 578T breast 99.1% | NCI/ADR-RES ovarian 87.9%

O=C1/C(=C\c2ccc(Br)o2)SC(=S)N1CCc1ccc(O)cc1
inactive: SK-MEL-2 melanoma 103% | EKVX NSCLC 81.4% | SN12C renal 86.9% | TK-10 renal 92.8% | ACHN renal 49.8% | CAKI-1 renal 27.8% | A498 renal 108% | CCRF-CEM leukemia 21.8% | MOLT-4 leukemia 64.3% | SR leukemia 66.9% | RPMI-8226 leukemia 26.6% | OVCAR-8 ovarian 97.2% | OVCAR-5 ovarian 80% | OVCAR-4 ovarian 65.3% | SK-OV-3 ovarian 86.5% | IGROV1 ovarian 62.6% | OVCAR-3 ovarian 62.9% | HS 578T breast 93.2% | NCI/ADR-RES ovarian 98.7%
active: UO-31 renal -48.4%

CN(C)c1cccc2[nH]c(-c3[nH]ncc3Nc3ccnc(N)n3)nc12
active: SK-MEL-2 melanoma -60.4% | EKVX NSCLC -17% | SN12C renal -7.45% | UO-31 renal -9.8% | TK-10 renal -30.1% | ACHN renal -1.92% | CAKI-1 renal -45.9% | A498 renal -79.4% | CCRF-CEM leukemia 1.73% | MOLT-4 leukemia 1.65% | SR leukemia 7.64% | RPMI-8226 leukemia -15.6% | OVCAR-8 ovarian -22.7% | OVCAR-5 ovarian -1.19% | OVCAR-4 ovarian -11.7% | SK-OV-3 ovarian 0.381% | IGROV1 ovarian -11% | OVCAR-3 ovarian -6.36% | HS 578T breast -13.8% | NCI/ADR-RES ovarian -1.48%

N#C/C(=C\c1ccc(-c2ccc(Br)cc2)o1)c1nc(-c2cccs2)cs1
inactive: SK-MEL-2 melanoma 109% | EKVX NSCLC 79.6% | SN12C renal 94.5% | UO-31 renal 82.1% | TK-10 renal 185% | ACHN renal 105% | CAKI-1 renal 100% | A498 renal 99% | CCRF-CEM leukemia 94.1% | MOLT-4 leukemia 97% | SR leukemia 90.4% | RPMI-8226 leukemia 92.8% | OVCAR-8 ovarian 106% | OVCAR-5 ovarian 95.6% | OVCAR-4 ovarian 96.3% | SK-OV-3 ovarian 111% | IGROV1 ovarian 88.1% | OVCAR-3 ovarian 110% | HS 578T breast 108% | NCI/ADR-RES ovarian 95%

O=C1/C(=C\C(Cl)=C/c2ccc([N+](=O)[O-])cc2)SC(=S)N1CCc1ccc(O)cc1
active: SK-MEL-2 melanoma 0.0993% | EKVX NSCLC -43% | SN12C renal -9.23% | UO-31 renal -91.4% | TK-10 renal -32.7% | ACHN renal -89.4% | CAKI-1 renal -70.5% | A498 renal -27.5% | CCRF-CEM leukemia 8.16% | MOLT-4 leukemia 7.65% | RPMI-8226 leukemia -3.41% | OVCAR-5 ovarian -33.9% | IGROV1 ovarian -67.9% | OVCAR-3 ovarian -53.6% | NCI/ADR-RES ovarian 9%
inactive: SR leukemia 13.2% | OVCAR-8 ovarian 13.3% | OVCAR-4 ovarian 26.7% | SK-OV-3 ovarian 31.8% | HS 578T breast 31.2%

N#C/C(=C\c1ccc(-c2ccc(Cl)cc2)o1)c1nc(-c2ccco2)cs1
inactive: SK-MEL-2 melanoma 102% | EKVX NSCLC 48.6% | SN12C renal 92.8% | UO-31 renal 74.3% | TK-10 renal 62.2% | ACHN renal 101% | CAKI-1 renal 89.3% | A498 renal 108% | CCRF-CEM leukemia 93.9% | MOLT-4 leukemia 97.5% | SR leukemia 95% | RPMI-8226 leukemia 64.7% | OVCAR-8 ovarian 97.5% | OVCAR-5 ovarian 61.8% | SK-OV-3 ovarian 90.9% | IGROV1 ovarian 68.1% | OVCAR-3 ovarian 106% | HS 578T breast 102% | NCI/ADR-RES ovarian 97.4%
active: OVCAR-4 ovarian 4.22%

N#C/C(=C\c1ccc(-c2ccccc2)o1)c1nc(-c2ccco2)cs1
inactive: SK-MEL-2 melanoma 106% | EKVX NSCLC 37.3% | SN12C renal 92.3% | UO-31 renal 55.2% | TK-10 renal 55.8% | ACHN renal 93.4% | CAKI-1 renal 85.2% | A498 renal 125% | CCRF-CEM leukemia 95.9% | MOLT-4 leukemia 98.7% | SR leukemia 103% | RPMI-8226 leukemia 49.6% | OVCAR-8 ovarian 96.9% | OVCAR-5 ovarian 53.8% | OVCAR-4 ovarian 11% | SK-OV-3 ovarian 97.2% | IGROV1 ovarian 43.1% | OVCAR-3 ovarian 78.7% | HS 578T breast 95.7% | NCI/ADR-RES ovarian 95.5%
